PubChem BioAssay (NCATS)
Results filed as inconclusive are left out. A call without a number means that no potency is given here. Active and inactive are the calls of the source. Calls follow the shape of the dose curve; as a rule, active = well fitted inhibition curve with a large enough effect; inconclusive = small, poorly fitted or top-dose-only effect; inactive = flat fitted curve, though single readings scatter.

Each compound was assayed against Calcium and integrin-binding protein 1 (Homo sapiens) (UniProt Q99828) (assay: Primary qHTS for Identification of Calcium Integrin Binding Protein 1 (CIB1) Competitor (AID 1508620; also: top concentration of the series differs between compounds)). Settings: CIB1-GST / FITC-alphaIIb peptide fluorescence polarization; series mostly up to 114 µM.
Outline: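 Fluorescence polarization competition: GST-tagged CIB1 (1 uM final) preincubated with compound 15 min at room temperature, then FITC-labelled alphaIIb peptide (100 nM final) added. After 15 min at room temperature, polarization read at Ex 480/Em 540.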

Calcium and integrin-binding protein 1 (Homo sapiens), sequence (Q99828 whole entry, looked up): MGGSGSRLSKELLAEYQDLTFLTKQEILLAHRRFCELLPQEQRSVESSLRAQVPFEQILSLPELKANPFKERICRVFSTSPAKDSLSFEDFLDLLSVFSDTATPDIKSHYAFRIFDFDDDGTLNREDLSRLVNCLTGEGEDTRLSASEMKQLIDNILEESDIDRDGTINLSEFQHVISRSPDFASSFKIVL

SMILES	Potency
Cc1ccnc(NC(=S)Nc2cccc(C(F)(F)F)c2)c1	inactive
O=C(NCCCc1cnc[nH]1)NCCCN(Cc1ccc(Cl)c(Cl)c1)c1ccc(Br)cn1	inactive
O=C1CCCC2=C1C(c1[nH]ncc1Cl)N=C(Nc1nc3c(Br)cccc3o1)N2 (stereo not drawn)	inactive
CCCCN(C)C(=O)Cn1nc(-c2ccncc2)ccc1=O	inactive
Cn1nnnc1Sc1ncnc2scc(-c3cccc(F)c3)c12	inactive
Cc1ccnc(NC(=S)N2CCN(c3ccc(C(F)(F)F)cc3[N+](=O)[O-])CC2)c1	inactive
COc1ccc(C2=Nn3c(nnc3-c3ccccc3O)SC2)cc1	inactive
Cc1cc(N[S+](=O)([O-])c2cc3c(cc2F)NC(=O)CC3)ccc1Br	inactive
Cc1ccccc1S(=O)(=O)N1CCN(S(=O)(=O)c2ccc3c(c2)OCCO3)CC1	inactive
Cn1nnnc1Sc1ncnc2scc(-c3ccc(C#N)cc3)c12	inactive
O=C1CCCC2=C1C(c1ccncc1Cl)N=C(Nc1nc3ccccc3o1)N2 (stereo not drawn)	inactive
COc1ccc(Cn2ncc3c4sc(C)cc4n(C)c3c2=O)cc1	inactive
COc1cccc(NC(=S)N2CCN(c3ccc(Cl)cc3Cl)CC2)n1	inactive
COc1ccc(C2Nc3ccccc3C(=O)N2Cc2ccncc2)cc1COc1ccc(NC(C)=O)cc1 (stereo not drawn)	inactive
Cc1c(Cl)cccc1NS(=O)(=O)c1cc2c(cc1F)NC(=O)CC2	inactive
O=C1c2ccccc2C(=O)N1Cc1cccnc1	inactive
FC(F)(F)c1ccccc1-c1nc(NCc2ccc(-c3ccc4c(c3)OCCO4)cc2)c2ccccc2n1	inactive
CN(C)c1cccc(-c2cnc(N3CCC(C(N)=O)CC3)nc2)c1	inactive
CC(C)(C)OC(=O)Cc1nnc(C(C(=O)OCc2ccccc2)c2ccccc2)o1 (stereo not drawn)	inactive
COc1cccc(CNc2ccc(S(=O)(=O)Nc3cc(C)on3)cc2)c1O	inactive
COc1ccc(C2Nc3ccccc3C(=O)N2C2CCCC2)cc1COc1ccc(NC(C)=O)cc1 (stereo not drawn)	inactive
N#Cc1nc(Nc2cccc(Cl)c2)c2ncn(C3CCCC3)c2n1	inactive
Cc1cc(-c2nnc3n2CCCCC3)c(C)n1-c1ccc(Cl)c(Cl)c1	inactive
